Experimental data published in PubChem BioAssay AID2732 (Emory University Molecular Libraries Screening Center, 2010).
The whole screen tested about 220,000 compounds, of which about 8,200 (3.7%) were called active.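 Rule for the calls: active = compounds that reduced the stress-induced luciferase reporter signal by more than about 70% of percent inhibition (limit read from the data); inactive = the rest.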 Many of the other results were omitted from the sample, so actives are more common in it than they were.

Test: blockers of ER-stress CHOP reporter expression – cell-based, unfolded protein response, luciferase reporter, primary screen (AID 2732);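 note: 0% = tunicamycin plus vehicle and 100% = wells without tunicamycin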
Details: CHO-K1 CHOP-promoter luciferase, tunicamycin-induced, 15-18 h; at 10 µM; hits give high values
In the case of `COc1ccc(S(=O)(=O)Nc2c(C)n(C)n(-c3ccccc3)c2=O)cc1`, the inhibition is reported as -21.7% (inactive). With `COC(=O)c1cc(S(=O)(=O)N2CCC(C(N)=O)CC2)oc1C` the inhibition was 4.8% (inactive). For `Oc1ccc(N=Cc2c(O)ccc3ccccc23)cc1`, the inhibition was 40.5% (inactive). With `CC(Sc1nc2ccccc2c(=O)n1Cc1ccco1)C(=O)c1ccccc1` (centres undefined) the inhibition was 16.2% (inactive). For `O=C(NCCc1ccccn1)c1cccnc1Oc1ccc(Cl)cc1`, the inhibition was 18.1% (inactive). In the case of `CCOc1cc2[nH]c(=S)n(Cc3ccc(C(=O)NCCOC)cc3)c(=O)c2cc1OCC`, the inhibition is reported as 9.91% (inactive). With `O=[N+]([O-])c1ccc2nc(-c3ccccn3)[nH]c2c1` the inhibition was -8.07% (inactive). For `Cc1nc2cc(NC(=O)Nc3cccc(F)c3)ccc2n1C`, the inhibition was -0.84% (inactive). For `CSc1nc(-c2ccccc2)nc(C(Cl)Cl)n1`, the inhibition was 102% (active). With `Cc1ccc(/C=N/NC(=S)Nc2cccc(S(=O)(=O)N(C)C)c2)o1` the inhibition was 36% (inactive). In the case of `O=C(Nc1ccccc1Cl)/C(Cl)=C(\Cl)S(=O)c1ccccc1` (centres undefined), the inhibition is reported as 108% (active). In the case of `O=P(O)(CN1CCCCCC1)C1Cc2ccccc2C1`, the inhibition is reported as 4.35% (inactive). With `S=c1[nH]nc(-c2cccnc2)n1/N=C/C(Cl)=C\c1ccccc1` the inhibition was -39.3% (inactive). For `O=c1[nH]nc(SCCS(=O)(=O)c2ccc(F)cc2)n1-c1ccccc1C(F)(F)F`, the inhibition was 10.5% (inactive). For `O=C(Nc1nnc(SCc2c(Cl)cccc2Cl)s1)C1CCCO1` (centres undefined), the inhibition was 18.8% (inactive). In the case of `COc1ccccc1OCCC(=O)OCC(=O)NC(=O)NC(C)(C)C`, the inhibition is reported as 44.9% (inactive). For `Cn1c(SCC(=O)Nc2ccc(Br)cc2F)nnc1-c1ccco1`, the inhibition was 24.1% (inactive). In the case of `CCCN(CC1COc2ccccc2O1)C(=S)Nc1ccc(C)cc1` (centres undefined), the inhibition is reported as 28.3% (inactive). In the case of `Cc1nn(-c2ncc(C(F)(F)F)cc2Cl)c(=O)n1-c1ccccc1`, the inhibition is reported as -12.9% (inactive). With `O=C1C2C3C=CC(C3)C2C(=O)N1c1ccc(S(=O)(=O)Nc2nccs2)cc1` (centres undefined) the inhibition was 15.9% (inactive). For `CCOC(=O)c1ccc2c(c1)nc(SCC(=O)NC(C)C)n2CC`, the inhibition was 76% (active). For `CC(C)(C)c1nc2ccccc2c(=O)n1N1C(=O)c2ccccc2C1=O`, the inhibition was 71.3% (active). In the case of `O=C(COc1cc(Cl)c(Cl)cc1Cl)NC(=O)NC1CCCC1`, the inhibition is reported as 91% (active). For `O=C(NC(=S)Nc1cccc2c(O)cccc12)c1cccc(Br)c1`, the inhibition was 32.1% (inactive). In the case of `CCN(CC)S(=O)(=O)c1ccc(C)c(NC(=O)COc2ccc(Br)cc2Cl)c1`, the inhibition is reported as 88% (active). For `CN(C)CCOc1ccc(Cl)cc1C(C)(C)C`, the inhibition was -2.87% (inactive). With `COC(=O)c1cc(C(=O)CSc2nc(C)cc(C)n2)ccc1O` the inhibition was 5.39% (inactive). With `Cc1ccc(NC(=S)NC(NC(=O)Cc2cccc3ccccc23)C(Cl)(Cl)Cl)cc1` (centres undefined) the inhibition was 110% (active). With `COc1ccc(CCN(C)CCN2C(=O)c3ccccc3C2=O)cc1OC` the inhibition was -9.23% (inactive). With `CCCCCC(=O)Nc1ccc(C(=O)N/N=C/c2ccc([N+](=O)[O-])cc2)cc1` the inhibition was 73.8% (active). For `O=C(CC(c1ccccc1)c1cc(Cl)ccc1O)NCCN1CCOCC1` (centres undefined), the inhibition was -2.25% (inactive). In the case of `CCN(CC)C(=O)CN(c1cccc([N+](=O)[O-])c1)S(=O)(=O)c1ccccc1`, the inhibition is reported as 0.69% (inactive). With `Cc1onc(-c2c(Cl)cccc2Cl)c1C(=O)NNC(=O)c1c(-c2c(Cl)cccc2Cl)noc1C` the inhibition was -2.75% (inactive). For `CCOC(=O)C1CCN(C(=O)Nc2cccc(OC)c2)CC1`, the inhibition was 6.27% (inactive). For `COc1cccc(/C=N/Nc2ncc(C(F)(F)F)cc2Cl)c1O`, the inhibition was 46.9% (inactive). For `CCOc1ccccc1C1C(C(=O)OC)=CN(C)C=C1C(=O)OC`, the inhibition was 2.4% (inactive). With `CSc1nc(C)cc(SC(C(C)=O)C(=O)Nc2ccccc2)n1` (centres undefined) the inhibition was 9.45% (inactive). In the case of `O=C1N/C(=C/c2cccn2-c2ccccc2)C(=O)N1c1cccc(Cl)c1`, the inhibition is reported as 86.8% (active). In the case of `Cc1cc(CO)nn1-c1ccc([N+](=O)[O-])cc1`, the inhibition is reported as 7.27% (inactive). With `CCOC(=O)C1CCN(c2ncnc3c2oc2ccc(Br)cc23)CC1` the inhibition was 21.9% (inactive). With `CCOC(=O)C1(S(=O)(=O)c2ccccc2)CCN(Cc2ccccc2)CC1` the inhibition was -6.62% (inactive). In the case of `COC(=O)c1sc(SC)c(S(=O)(=O)C(C)C)c1N/N=C(\C#N)S(=O)(=O)c1ccccn1`, the inhibition is reported as 5.06% (inactive). For `Cc1c(-c2ccccc2)n[nH]c1C(=O)N=Nc1c(O)[nH]c2ccccc12`, the inhibition was 106% (active). For `Cc1ncn2cc(-c3ccc(Cl)cc3Cl)[nH]c(=O)c12`, the inhibition was 13.6% (inactive). For `c1ccc(CC2CCN(c3nc4ccccc4n4cnnc34)CC2)cc1`, the inhibition was 76.1% (active). In the case of `CC(=O)Nc1ccc(NC(=O)c2sc3nc4c(c(-c5ccc(C)cc5)c3c2N)CCC4)cc1`, the inhibition is reported as 78.3% (active). For `O=C(NCCN1CCN(Cc2ccccc2)CC1)c1cc2c(=O)[nH]c3ccccc3c2s1`, the inhibition was 21.6% (inactive). For `COC(=O)c1sc(NC(=S)NC(=O)c2ccc(C)cc2)nc1C`, the inhibition was -2.37% (inactive). In the case of `COC(=O)c1cc(Cl)c(NC(=O)c2ccco2)cc1OC`, the inhibition is reported as -8.18% (inactive). With `O=C(Nc1ccccc1)OCc1cc(-c2ccc(Cl)cc2)on1` the inhibition was -15.4% (inactive). With `CCCCN(CCCC)CC(O)Cn1c2ccccc2c(=O)c2ccccc21` (centres undefined) the inhibition was 11% (inactive). In the case of `Cn1cc(Cl)c(C(=O)NNC(=S)Nc2cccc(Cl)c2)n1`, the inhibition is reported as 9.14% (inactive). With `Cc1ccc(-c2nn(C(C)(C)C)c3ncnc(N)c23)cc1` the inhibition was 76.5% (active). With `Cc1[nH]n(-c2ccccc2)c(=O)c1/C=N/NC(=O)c1ccoc1C` the inhibition was 51.5% (inactive). For `Cc1ccc(N2C(=O)CC(N3CCSCC3)C2=O)c(C)c1` (centres undefined), the inhibition was 19.1% (inactive). For `COc1ccc(Br)c2c1C(=O)CC2`, the inhibition was 10.2% (inactive). In the case of `CCn1c(C(C)NC(=O)c2ccc(C)cc2)n[nH]c1=S` (centres undefined), the inhibition is reported as 25.9% (inactive). In the case of `COc1ccc(CCn2c(NN=C3CCCC3)nc3c2c(=O)[nH]c(=O)n3C)cc1`, the inhibition is reported as -6.27% (inactive). In the case of `N=c1c2c(-c3ccccc3)c(-c3ccccc3)oc2ncn1Cc1ccco1`, the inhibition is reported as 92.2% (active). For `Cc1cccc(-[n+]2c(-c3cccc(Br)c3)[nH]c3nc4ccccc4nc32)c1`, the inhibition was 18.3% (inactive). In the case of `CCc1ccc(S(=O)(=O)Nc2ccc(C)c(NS(C)(=O)=O)c2)cc1`, the inhibition is reported as 16.4% (inactive). For `COCCN1C(=O)N[C@@H](c2ccccc2)C(C(=O)OC)=C1C`, the inhibition was -1.22% (inactive). With `COCCn1c(CN(Cc2ccccc2)Cc2ccccc2)nc2c1c(=O)n(C)c(=O)n2C` the inhibition was 63.3% (inactive). With `CCCCOc1ccc(CON(C(C)=O)C(C)=O)cc1Cl` the inhibition was 10.1% (inactive). For `O=C(c1cc(COc2c(F)cccc2F)on1)N1CCSCC1`, the inhibition was -22.2% (inactive). For `Nc1nc(SC23CC4CC(CC(C4)C2)C3)ns1`, the inhibition was 11.6% (inactive). In the case of `Cc1ccc(C(=O)N/C(=C\c2ccco2)C(=O)NC2CCS(=O)(=O)C2)cc1` (centres undefined), the inhibition is reported as 10.1% (inactive). With `COc1ccc(-c2cn3ccc(C)cc3n2)cc1` the inhibition was 59.3% (inactive). For `Cc1cnc(NC(=O)CSc2c(Cl)cccc2Cl)s1`, the inhibition was 74.4% (active). For `C/C=C(/C)C(=O)Nc1cccc(C2=NOC3(C2)C[C@@H](C(N)=O)N(C(=O)C2(C)CC2)C3)c1` (some centres undefined), the inhibition was -8.38% (inactive). In the case of `O=C(O)c1cccnc1Sc1ncnc2sc3c(c12)CCC3`, the inhibition is reported as -7.08% (inactive). In the case of `CCn1nc(C)c(/C=N/NC(=O)Cc2ccc(Cl)cc2)c1C`, the inhibition is reported as 14.1% (inactive). In the case of `O=C(COc1ccccc1F)NC1CC1`, the inhibition is reported as 40% (inactive). For `Cc1ccc2[nH]c(=O)c(CC=C(Cl)Cl)c(C)c2c1`, the inhibition was 52.8% (inactive). For `Cn1c2ccc(F)cc2c2nnc(NN)nc21`, the inhibition was 13.9% (inactive). With `CC(=O)NC(C)c1nc2ccccc2n1Cc1ccccc1F` (centres undefined) the inhibition was -2.56% (inactive). With `COc1ccc(Cn2c(C)c(C)c(C#N)c2NC(=O)Nc2ccc(F)cc2)cc1` the inhibition was 94.3% (active). With `Brc1ccc(-c2n(-c3ccccn3)c3ccccc3[n+]2-c2ccccn2)cc1` the inhibition was 24.6% (inactive). In the case of `Cc1ccc(NC(=O)CN(C)Cc2ccc(F)cc2)c([N+](=O)[O-])c1`, the inhibition is reported as 71.6% (active). For `CO/N=C/c1ccc(N2CCN(C(=O)c3cccc(Cl)c3)CC2)c([N+](=O)[O-])c1`, the inhibition was 71.8% (active). In the case of `Cc1ccc2c(C)c(C(=O)N3CCC(N4CCC(C(=O)NC5CC5)CC4)CC3)oc2c1`, the inhibition is reported as 25.5% (inactive). With `CN(CC(=O)Nc1ccc(F)cc1)CC(=O)Nc1ccc(Cl)c(S(=O)(=O)N2CCOCC2)c1` the inhibition was -2.81% (inactive). In the case of `Cc1cc(Oc2ccc(Cl)cc2)nc(SCC(=O)c2ccccc2)n1`, the inhibition is reported as 70.2% (active). For `CCNS(=O)(=O)c1ccc(NC(=O)Nc2cccc(C(F)(F)F)c2)cc1`, the inhibition was 87.4% (active). In the case of `CC(C)(CCl)C(=O)Nc1ccc(Sc2ccc(F)cc2)cc1`, the inhibition is reported as 68% (inactive). With `CCOC(=O)c1sc(=S)n(-c2cccc(OC)c2)c1N` the inhibition was 7.44% (inactive). In the case of `CS/C(=C\C(=O)c1ccco1)Nc1ccccc1Cl`, the inhibition is reported as 1.24% (inactive). For `CC(=O)Nc1cccc([N+](=O)[O-])c1`, the inhibition was 13.9% (inactive). With `C/C(=N/NC(=O)CN1CCN(S(=O)(=O)c2ccc(Br)cc2)CC1)c1ccncc1` the inhibition was 10.9% (inactive). With `Cc1onc(-c2ccccc2)c1C(=O)N=C(N)c1ccc(Cl)cc1` the inhibition was 6.38% (inactive). For `Cc1c(NC(=O)CN2C(=O)C(=O)N(Cc3ccccc3)C2=O)c(=O)n(-c2ccccc2)n1C`, the inhibition was -4.43% (inactive). For `CCc1ccccc1N1CN(Cc2ccco2)CNC1=S`, the inhibition was -7.09% (inactive). With `Cc1cc(C)n(CC(C)NCc2c(C(=O)N3CCOCC3)nc3c(C)cccn23)n1` (centres undefined) the inhibition was 11.3% (inactive). In the case of `C/C(=N/NC(=O)c1ccn(C)n1)c1ccncc1`, the inhibition is reported as 12.5% (inactive). With `CCCc1ccc(OCc2ccc(C(=O)N/N=C/c3cccc([N+](=O)[O-])c3)o2)c(OC)c1` the inhibition was 85.8% (active). For `S=C(NNC(=S)NC1CC2CCC1C2)NC1CC2C=CC1C2` (centres undefined), the inhibition was 12.8% (inactive). For `O=C(/C=C/c1ccc(Cl)cc1)Nc1ccc(S(=O)(=O)Nc2ncccn2)cc1`, the inhibition was 15.1% (inactive). With `S=C(NNC(=S)NC1CC2C=CC1C2)NC1CC2C=CC1C2` (centres undefined) the inhibition was 9.31% (inactive). In the case of `CCn1c(SCC(=O)Nc2ccccc2F)nc2c(c1=O)SC(C)C2` (centres undefined), the inhibition is reported as -15.6% (inactive).
